The source of these data is PubChem BioAssay.

Values joined by “and” are separate entries in the source; they are usually repeats but may differ in a detail not shown here. Equal entries are not always repeated. Active and inactive are the calls of the source. Unless noted, no rule for the calls is given here.

For assay [1], the system named is XIP peptide (Xip251-270) binding. The assay can be described thus: XIP fragment 251-270 binding compounds – biochemical, small-molecule microarray, fluorescence 635/667 nm, 0.1 µg/mL protein, primary screen (AID 1182). The following applies: fluorescent protein binding, 635 nm, higher = more signal, called active from +8 up or from −8 down.
In the next assay the test system is XIP peptide (Xip251-270). The assay is described as follows: compounds binding XIP fragment 251-270 – biochemical, small-molecule microarray, fluorescence 635/667 nm, 0.5 µg/mL protein, primary screen (AID 1183). The following applies: fluorescence 635 nm, higher = more signal.
Assay [2] in a line: blood-stage malaria parasite viability loss – strain 3D7, DAPI fluorescence, 100 nL, primary screen (AID 1184).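 Also: parasites grown inside human red blood cells in medium with human serum.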 As to conditions: P. falciparum 3D7 growth, 3 d, higher = more signal.
The target in assay [3] is Homeobox protein Hox-A13 (Mus musculus) (UniProt Q62424). The assay can be described thus: disruptors of Hoxa13 oligonucleotide interaction – biochemical, fluorescence polarization, labeled oligonucleotide, primary screen (AID 1185). As to conditions: Hoxa13:DNA binding, 15 min, higher = more signal, called active from +8 up or from −8 down. For orientation: Polarisation of emitted light reports the rotation of a fluorescent probe.
Sequence of Homeobox protein Hox-A13 (Mus musculus) (Q62424 whole entry, looked up): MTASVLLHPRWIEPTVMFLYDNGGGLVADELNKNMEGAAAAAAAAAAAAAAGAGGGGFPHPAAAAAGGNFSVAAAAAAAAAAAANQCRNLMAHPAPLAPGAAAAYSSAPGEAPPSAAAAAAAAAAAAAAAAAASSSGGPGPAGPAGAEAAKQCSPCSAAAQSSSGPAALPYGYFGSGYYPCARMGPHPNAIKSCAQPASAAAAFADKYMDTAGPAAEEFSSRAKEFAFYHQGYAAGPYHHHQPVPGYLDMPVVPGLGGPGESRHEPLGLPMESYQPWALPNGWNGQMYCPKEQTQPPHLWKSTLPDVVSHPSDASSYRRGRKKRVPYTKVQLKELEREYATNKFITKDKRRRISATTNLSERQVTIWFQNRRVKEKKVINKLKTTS

Assay [4] can be described thus: blockers of DNA damage checkpoint Chk1 activation – imaging, HeLa, hydroxyurea, phospho-Chk1 antibody, percent positive cells, primary screen (AID 1186). As to conditions: hydroxyurea-induced phospho-Chk1 immunofluorescence imaging, higher = more signal.
A short description of assay [5]: blockers of DNA damage checkpoint Chk1 activation – imaging, HeLa, hydroxyurea, phospho-Chk1 nuclear intensity, primary screen (AID 1187). As to conditions: hydroxyurea-induced phospho-Chk1 immunofluorescence imaging, higher = more signal.

For the molecule `C=CCN(CCCC)C(=O)C1N(C(C)(C)CO)C(=O)C2C(C(=O)O)C3C=CC21O3` (configuration not stated), the composite z-score is -0.485 (inactive) and -0.807 (inactive) in assay [1]; 0.214 and -0.185 in the assay with XIP peptide (Xip251-270). The z-score in assay [2] is 0.102 and 0.116; in assay [3], -0.224 (inactive) and -0.0596 (inactive); in assay [4], -0.356 (inactive) and 0.83 (inactive); in assay [5] it was -0.0315 (inactive) and 1.16 (inactive).
In the case of `C=CCN(C(=O)C1N(c2c(Cl)cccc2CO)C(=O)C2C(C(=O)O)C3C=CC21O3)c1ccc(OC)cc1` (configuration not stated), the composite z-score is -0.241 (inactive) and -0.23 (inactive) in assay [1]; 0.74 and 0.312 in the assay with XIP peptide (Xip251-270). For the same molecule, the z-score is -0.927 and 0.408 in assay [2]; -1.96 (inactive) and 0.908 (inactive) in assay [3]; -0.6 (inactive) and -1.27 (inactive) in assay [4]; 0.0631 (inactive) and -0.682 (inactive) in assay [5].
Regarding `C=CCN(Cc1ccccc1)C(=O)C1N(c2c(Cl)cccc2CO)C(=O)C2C(C(=O)O)C3C=CC21O3` (configuration not stated), the composite z-score in assay [1] was 0.297 (inactive) and -0.407 (inactive); in the assay on XIP peptide (Xip251-270) it was -2.24 and -0.403. For the same molecule, the z-score is -0.0029 and -1.42 in assay [2]; 0.428 (inactive) and -1.12 (inactive) in assay [3]; -0.544 (inactive) and -0.696 (inactive) in assay [4]; -0.649 (inactive) and -0.167 (inactive) in assay [5].
On to `C=CCN(Cc1ccccc1)C(=O)C1N(CCOCCO)C(=O)C2C(C(=O)O)C3C=CC21O3` (configuration not stated), for which the composite z-score in assay [1] is 0.463 (inactive) and -0.202 (inactive); in the assay with XIP peptide (Xip251-270) it was -1.03 and -0.657. Besides, the z-score was -0.506 and -0.253 in assay [2]; 0.429 (inactive) and -0.659 (inactive) in assay [3]; -0.0844 (inactive) and 1.49 (inactive) in assay [4]; 0.031 (inactive) and 1.13 (inactive) in assay [5].
Regarding `C=CCN(Cc1ccccc1)C(=O)C(c1cccs1)N(C(=O)/C=C\C(=O)O)c1c(Cl)cccc1CO` (configuration not stated), the composite z-score in assay [1] is -0.422 (inactive) and -0.522 (inactive); in the assay with XIP peptide (Xip251-270) it was -0.367 and -1.55. Moreover, the z-score was -0.82 and -0.106 in assay [2]; 1.14 (inactive) and 0.425 (inactive) in assay [3]; -0.347 (inactive) and 0.628 (inactive) in assay [4]; 0.0032 (inactive) and 0.521 (inactive) in assay [5].
As to `C[N+](C)(C)CCCCCCNC(=O)[C@H]1C[C@H]2C(=O)N[C@@H](CCCC[N+](C)(C)C)C(=O)N2[C@H]1c1ccc(O)cc1`, the composite z-score in assay [1] was 0.0514 (inactive) and -0.283 (inactive); in the assay with XIP peptide (Xip251-270), 0.0535 and -0.189. In addition, the z-score in assay [2] was -1.28 and 0.581; in assay [3] it was 0.627 (inactive) and -1.31 (inactive); in assay [4], -0.563 (inactive) and 0.0546 (inactive); in assay [5], -0.225 (inactive) and -0.0689 (inactive).
`C=C[C@H](OC)[C@@H](O)c1ccc(O)c(F)c1`: the composite z-score in assay [1] is 0.406 (inactive) and -0.397 (inactive); with XIP peptide (Xip251-270), 0.563 and 0.0248. Further, the z-score in assay [2] is 1.66 and 0.778; in assay [3], 0.0518 (inactive) and 0.0165 (inactive); in assay [4] it was -0.0834 (inactive) and -0.834 (inactive); in assay [5], -0.132 (inactive) and -0.265 (inactive).
Take `C=C[C@@H](OC)[C@H](O)c1ccc(OC)c(O)c1`: the composite z-score in assay [1] was 0.263 (inactive) and -0.18 (inactive); in the assay on XIP peptide (Xip251-270) it was -0.531 and -1.37. Further, the z-score in assay [2] was -0.151 and -0.337; in assay [3], -0.828 (inactive) and 0.853 (inactive); in assay [4] it was 0.719 (inactive) and -0.433 (inactive); in assay [5], -0.0654 (inactive) and 0.0937 (inactive).
With `C=CCN(C(=O)C(c1cccs1)N(C(=O)/C=C\C(=O)O)c1ccc(CCO)cc1)c1ccc(OC)cc1` (configuration not stated), the composite z-score was -0.104 (inactive) and -0.169 (inactive) in assay [1]; -0.0376 and -1.95 with XIP peptide (Xip251-270). Further, the z-score in assay [2] is -0.142 and -0.395; in assay [3], -0.698 (inactive) and -0.535 (inactive); in assay [4], -0.157 (inactive) and 0.581 (inactive); in assay [5] it was 0.686 (inactive) and 0.548 (inactive).
With `C=C[C@@H](C)[C@H](O)c1ccc(O)c2ccccc12`, the composite z-score is -0.299 (inactive) and 0.342 (inactive) in assay [1]; 0.892 and 0.102 in the assay on XIP peptide (Xip251-270). In addition, the z-score in assay [2] is -0.559 and 0.666; in assay [3] it was -3.78 (inactive) and -2.87 (inactive); in assay [4] it was 0.311 (inactive) and 0.801 (inactive); in assay [5], 0.0888 (inactive) and 0.837 (inactive).
Regarding `C=CC[C@@H](O)c1ccc(O)c2ccccc12`, the composite z-score in assay [1] is 2.01 (inactive) and 0.431 (inactive); with XIP peptide (Xip251-270) it was 0.703 and 0.802. The z-score in assay [2] is -0.401 and 0.619; in assay [3] it was -2.24 (inactive); in assay [4], 0.024 (inactive) and 0.26 (inactive); in assay [5], 0.515 (inactive) and 0.183 (inactive).
For `COC(=O)[C@@]1(Cc2ccc(OC)cc2)[C@H]2c3cc(C(=O)N(C)C)n(Cc4ccc(O)c(OC)c4)c3C[C@H]2CN1C(=O)c1ccccc1`, the composite z-score in assay [1] is 0.371 (inactive) and 0.389 (inactive); in the assay on XIP peptide (Xip251-270) it was 0.594 and 0.642. The z-score is -1.65 and -1.56 in assay [2]; -5.37 (inactive) and -3.28 (inactive) in assay [3]; 0.402 (inactive) and -0.804 (inactive) in assay [4]; 0.504 (inactive) and -0.921 (inactive) in assay [5].
